Sampled rows, rich in hits. Any-hit rate of the full collection: about 1.9%.
Neddylation inh: cullin neddylation inhibition | P61081+Q13564 | TR-FRET cullin neddylation, biochemical | inhibition, % at 25 µM | actives 0.58% (n = 360,000) | AID 651699; in the data active means inhibition above about 36%
dFosB act: mouse delta FosB homodimer activation; actives 0.99% (n = 340,000); P13346; AID 493131; activation, % at 25 µM; purified delta FosB, TAMRA-CDK5 oligo fluorescence polarization; percent of positive-control signal above neutral wells;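 active means mean activation above about 17%, with every replicate also reaching it, limit read from the data, passing the limit was not always enough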
Target sequence (P13346 whole entry, looked up): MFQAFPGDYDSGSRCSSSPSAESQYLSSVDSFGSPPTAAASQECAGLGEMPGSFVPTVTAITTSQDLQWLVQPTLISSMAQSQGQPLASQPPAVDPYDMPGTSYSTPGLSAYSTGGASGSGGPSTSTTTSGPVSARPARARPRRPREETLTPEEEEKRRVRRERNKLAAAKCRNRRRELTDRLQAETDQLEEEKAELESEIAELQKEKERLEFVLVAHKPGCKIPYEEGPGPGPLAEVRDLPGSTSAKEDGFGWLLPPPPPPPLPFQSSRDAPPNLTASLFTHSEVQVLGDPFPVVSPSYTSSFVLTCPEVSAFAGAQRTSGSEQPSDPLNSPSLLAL
INS-1E GSIS act: GLuc luminescence reporter in INS-1E cells, primary screen for activators of glucose-dependent secretion of insulin. INS-1E GLuc reporter insulin secretion, 2-3 h. activation, % at 16.6 µM. actives 0.61% (n = 370,000). AID 743287;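 active means lowest replicate activation of at least 40%, so every replicate reaches that level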;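 further: 0% = median of neutral control wells and 100% = median of IBMX positive control wells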
Bfl-1 A1 inh: inhibitors of the anti-apoptotic protein A1, read as caspase activation; caspase activation, % (test concentration not listed); actives 0.066% (n = 330,000); MEF A1-2A-BIM cells, Caspase-Glo 3/7 luminescence, 3 h; percent of clofoctol response, vehicle zero;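 active means over half of replicate activation scores above 10%, or exactly half above 10 with the replicate mean above 10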
Vif inh: inhibitors of HIV Vif; HEK293T cells, Vif self-association by quenched fluorescence, imaging, 24 h; actives 0.35% (n = 340,000); inhibition, % at 7.49 µM; in the data active means inhibition above about 50%, passing the limit was not always enough
Neddyl conf: cullin neddylation inhibition, confirmation | AID 652217 | calls only at 25 µM | TR-FRET cullin neddylation biochemical assay | shares compounds with Neddylation inh | actives 13% (n = 1,800); in the data active means inhibition above about 40%;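 further: neddylation substrate is the cullin 1 ring ligase complex with SKP2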
* marks the source's active call; other numbers are inactive results; i = inactive; nt = no result shown; + = active, no number.

SMILES | Neddylation inh | dFosB act | INS-1E GSIS act | Bfl-1 A1 inh | Vif inh | Neddyl conf
CC(C)(C)c1nc2ccccc2c2nnc(SCC(=O)Nc3nc4ccccc4s3)n12 | 0.5 | -8.9 | 23.4 | 0.4 | -11.2 | nt
O=C1NC(c2ccccc2)=C(c2ccc3ccccc3n2)C(c2ccccc2)N1 (stereo not drawn) | 43.9* | -9.6 | -21.2 | -0.1 | -1.2 | i
COc1ccc(-n2nnc3c(SCC(=O)Nc4ccccc4F)ncnc32)cc1 | 42.4* | 1.3 | -0.3 | -4.9 | -6.7 | i
Nc1ccccc1-n1cccc1 | 40.5* | 1.3 | -14.6 | 0.2 | -6.3 | i
Cc1ccc(C(=O)c2oc3ccccc3c2NC(=O)c2cc(-c3cc(C)ccc3O)n[nH]2)cc1 | 39.5* | 1.4 | 8.2 | -0.8 | 28.6 | i
COc1ccc2oc(C(=O)OC(C)C(=O)NCc3ccccc3)c(C)c2c1 (stereo not drawn) | 41.6* | -5.0 | 37.8 | -0.3 | -5.0 | i
COc1cc(-c2cc(NC(C)=O)c3ncc(-c4ccc(C(C)=O)cc4)n3c2)cc(OC)c1OC | 41.9* | nt | -15.5 | nt | 5.4 | i
COc1ccc(C2NC(C(=O)O)Cc3c2[nH]c2ccccc32)cc1CN1CCN(c2ccc(F)cc2)CC1 (stereo not drawn) | 21.0 | 1.3 | -11.6 | 0.2 | 4.8 | nt
CC(C)(C)c1ccc(/C=C2\CCn3c2nc2cc(C(=O)O)ccc2c3=O)cc1 | 45.5* | 1.8 | 6.3 | 1.3 | -11.0 | +
COc1ccc2oc(C(=O)OCC(=O)N3CCC(C)CC3)c(C)c2c1 | nt | -6.0 | -13.7 | 1.8 | 2.2 | nt
c1cnc2ccc(-c3ccc4ncccc4c3)cc2c1 | 44.5* | -16.3 | 13.0 | -5.4 | 17.8 | i
CN1[C@@H]2c3ccc(-c4ccncc4)c(=O)n3C[C@H]1[C@H](CO)[C@H]2C(=O)NC1CCCCC1 | nt | nt | 4.9 | nt | nt | nt
O=C(c1cc2ccccc2oc1=O)N(Cc1ccco1)Cc1cccs1 | 1.5 | -1.1 | nt | 0.7 | 58.8* | nt
Cc1nnc(NC(=O)CC(NC(=O)C(F)(F)F)c2ccccc2)s1 (stereo not drawn) | 3.0 | -0.1 | -4.8 | 1.0 | -0.8 | nt
C[C@H](O)C#Cc1cnc2c(c1)C(=O)N([C@@H](C)CO)C[C@H](C)[C@@H](CN(C)CC1CCCCC1)O2 | nt | nt | 8.8 | nt | nt | nt
O=C(Nc1cccc2nsnc12)c1ccc2c(c1)OCO2 | 44.7* | -1.5 | nt | -5.3 | -6.5 | +
O=C(CCN1C(=O)/C(=C/c2ccccc2Cl)SC1=S)NNC(=O)c1ccccc1O | 0.2 | 37.2* | -8.4 | 0.0 | 1.5 | nt
Cc1cc(=O)oc2c(C)c(OC(C)C(=O)NC(Cc3c[nH]c4ccc(O)cc34)C(=O)O)ccc12 (stereo not drawn) | 23.9 | -8.7 | 14.1 | 1.1 | -14.4 | nt
CC1CCc2c(sc3ncn(CC(=O)N=Nc4c(O)[nH]c5ccccc45)c(=O)c23)C1 (stereo not drawn) | -9.2 | 14.3 | 2.8 | 0.8 | 0.5 | nt
CC(=O)N(C)C[C@H]1Oc2ncc(C#Cc3ccncc3)cc2C(=O)N([C@@H](C)CO)C[C@H]1C | nt | nt | 4.3 | nt | nt | nt
CCN(CC)CCNC(=O)c1ccc(NC(=O)c2cc(-c3ccco3)nc3ccccc23)cc1 | 53.3* | -20.6 | 6.9 | 0.1 | -0.9 | i
CO[C@H]1CN(C)C(=O)c2cc(NC(C)=O)ccc2OC[C@H](C)N(C(=O)c2ccc(F)cc2)C[C@H]1C | nt | nt | 6.4 | nt | nt | nt
CO[C@@H]1CN(C)C(=O)c2cc(NC(=O)C3CCCCC3)ccc2OC[C@H](C)N(Cc2nccs2)C[C@@H]1C | nt | nt | -18.0 | nt | nt | nt
CC(C)CCNC(=O)CCCn1c(=O)[nH]c2ccc(Br)cc2c1=O | -33.7 | -4.4 | nt | 0.2 | 2.1 | nt
N#C/C(=C/c1ccco1)C(N)=S | 64.0* | -18.2 | 12.7 | -0.7 | -1.3 | i
C[C@@H]1CN([C@@H](C)CO)C(=O)c2cc(NS(=O)(=O)c3ccccc3)ccc2O[C@H]1CN(C)Cc1ccccc1 | nt | nt | 7.0 | nt | nt | nt
Cc1ccccc1Cc1c(C)nc2c(C(=O)NCc3ccco3)cnn2c1C | nt | -25.5 | 45.6* | 0.0 | -12.4 | nt
O=C(NCc1cccnc1)/C(=C/c1ccc(-c2cccc(C(F)(F)F)c2)o1)NC(=O)c1ccccc1 | 28.3 | -9.7 | nt | 0.1 | 6.9 | nt
Cc1ccc2nc(NC(=O)CN(C)S(=O)(=O)c3ccc(Br)s3)sc2c1 | -0.7 | -1.6 | nt | 0.4 | -7.6 | nt
